Laboratory results as given in PubChem BioAssay (NCATS).
Inconclusive results are not listed. Calls of active or inactive are those of the source. Unless noted, calls come from the whole dose curve; as a rule, active = well fitted curve in either direction with a large enough effect (not every such curve was filed as active); inconclusive = small, poorly fitted or top-dose-only effect, or another doubt; inactive = flat fitted curve, though single readings scatter.

How the values were obtained:
[1] = AP1 Signaling Pathway (AID 357)
How it was run: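 Titration-series screen for positive or negative modulators of EC50 EGF-induced signaling in ME-180 cells carrying an AP-1-driven beta-lactamase reporter. After 5 hours at 37 degrees Celsius, CCF4 460nm/530nm emission ratio gave %Activity; AC50 values derived.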

[2] = target: Cytochrome P450 1A2 (Homo sapiens) (UniProt P05177); assay: p450-cyp1a2 (AID 410; calls by dose curve)
Cytochrome P450 1A2 (Homo sapiens), sequence (P05177 whole entry, looked up): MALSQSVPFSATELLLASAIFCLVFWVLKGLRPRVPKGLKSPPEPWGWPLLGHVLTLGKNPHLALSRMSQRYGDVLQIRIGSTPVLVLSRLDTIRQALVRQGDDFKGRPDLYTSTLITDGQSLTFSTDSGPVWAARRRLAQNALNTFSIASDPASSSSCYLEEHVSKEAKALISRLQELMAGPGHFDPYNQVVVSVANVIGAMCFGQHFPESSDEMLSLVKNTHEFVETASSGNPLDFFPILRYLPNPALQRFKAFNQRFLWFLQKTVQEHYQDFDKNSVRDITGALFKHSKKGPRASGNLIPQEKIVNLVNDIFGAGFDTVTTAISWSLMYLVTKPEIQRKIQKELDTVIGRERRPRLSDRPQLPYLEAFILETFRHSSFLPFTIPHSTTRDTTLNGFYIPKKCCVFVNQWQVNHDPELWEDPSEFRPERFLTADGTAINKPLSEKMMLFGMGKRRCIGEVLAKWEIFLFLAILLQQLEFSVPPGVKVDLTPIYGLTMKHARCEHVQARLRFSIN
How it was run: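 Inhibition was calculated relative to 57 uM furafylline (full inhibition). The reaction used human CYP1A2 at 20nM with Luciferin-ME at its Km, 100uM, driven by an NADPH-regenerating system for 60 min at room temperature.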

[3] = NFAT Signaling Pathway (AID 444);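 note: carbachol stimulus at about its EC50 of 1 µM final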
How it was run: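 Read-out: CCF4 FRET ratio (460 nm/530 nm) after 1 h RT dye loading, used for %activity and AC50 from titration series. Cells: Jurkat NFAT-β-lactamase/M1 line, treated with compound plus 1 uM carbachol for 5 h, 37 °C.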

[4] = Stat Signaling Pathway (AID 446);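 note: ME-180 cervical cancer cells given 40 pM IL-6 alongside compound; SIE-controlled beta-lactamase reporter measured as 460/530 nm FRET emission ratio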
How it was run: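 Screening format detects activators and inhibitors alike: ME-180 SIE-bla cells stimulated at 40 pM IL-6 for 5 hrs with compound, then dual-emission beta-lactamase read at 405 nm excitation.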

[5] = Cell Viability - BJ (AID 421; calls by dose curve;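 note: potency is the fitted concentration of half-maximal effect; cells exposed to compound for 40 hours at 37 °C before readout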); conditions: BJ fibroblast viability, qHTS
How it was run: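 Cytotoxicity in human BJ foreskin fibroblasts is scored as loss of cellular ATP after a 40-hour exposure, measured by luciferase luminescence. Controls are DMSO and 100 uM tamoxifen.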

[6] = Cell Viability - Jurkat (AID 426;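 active = dose-dependent loss of cell ATP signal giving a full or clear fitted curve, ranked by lower potency value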;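 note: potency is the fitted concentration of half-maximal effect; cells exposed to compound for 40 hours at 37 °C before ATP read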); conditions: qHTS
How it was run: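 Seed 5000 Jurkat E6-1 cells/well; add compound; incubate 40 hr at 37 °C; add CellTiter-Glo; wait 20 min at room temperature; read luminescence. Fit concentration-response with Hill equation for AC50.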

[7] = Cell Viability - Hek293 (AID 427;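 active = compounds whose dose-response curve shows a full or clear partial loss of cell viability, called from curve shape rather than a numeric limit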;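 note: potency is the fitted concentration of half-maximal effect; cells exposed to compound for 40 hours at 37 °C before reading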); conditions: qHTS
How it was run: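 qHTS, human embryonic kidney (adenovirus-transformed) cells; 40 hr cpd, 37 °C; CellTiter-Glo ATP luminescence. Norm: DMSO = 0, 100 uM tamoxifen = 100% inhibition. Hill-fit AC50.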

[8] = Cell Viability - HepG2 (AID 433; calls by dose curve;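 note: potency is the fitted concentration of half-maximal effect; cells exposed to compound for 40 hours; potency for ATP loss meaning cytotoxicity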); conditions: qHTS
How it was run: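 ATP luminescence (CellTiter-Glo) after 40 h compound exposure, 37 °C, HepG2, 1500 cells/well, complete medium. Normalized: DMSO = basal, 100 uM tamoxifen = 100% inhibition. AC50 via standard Hill equation.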

[9] = Cell Viability - MRC5 (AID 434; calls by dose curve;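 note: potency is the fitted concentration of half-maximal effect; cells exposed to compound for 40 hours at 37 °C; potency reflects cytotoxicity seen as loss of intracellular ATP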); conditions: MRC5 lung fibroblast viability, qHTS
How it was run: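 qHTS cytotoxicity in human lung fibroblast MRC5 cells; 40 hr treatment, 37 °C; cellular ATP by luciferase luminescence; DMSO = 0%, 100 uM tamoxifen = 100% inhibition; Hill-fit AC50.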

[10] = Cell Viability - SK-N-SH (AID 435; calls by dose curve; note: potency is the fitted concentration of half-maximal effect); conditions: SK-N-SH neuroblastoma cell viability qHTS
How it was run: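 CellTiter-Glo ATP luminescence, 20 min RT read; cells pre-plated 5 hr, compound 40 hr at 37 °C, 1500 cells/well, complete medium. Normalized DMSO = 0, 100 uM tamoxifen = 100% inhibition; Hill-fit AC50.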

Measured: Potency

C[C@]1(C2CCCC2)Cc2cc(OCC(=O)O)c(Cl)c(Cl)c2C1=O
inactive: [1] | [2] | [3] | [4]

C=C1C[C@]23C[C@@]1(O)CC[C@H]2[C@@]12C=C[C@H](O)[C@@](C)(C(=O)O1)[C@H]2[C@@H]3C(=O)O
inactive: [5] > 92 µM | [6] > 92 µM | [7] > 92 µM | [8] > 92 µM | [9] > 92 µM | [10] > 92 µM

COc1ccc(CCC(=O)c2c(O)cc(O[C@@H]3O[C@H](CO)[C@@H](O)[C@H](O)[C@H]3O[C@@H]3O[C@@H](C)[C@H](O)[C@@H](O)[C@H]3O)cc2O)cc1O
inactive: [5] > 92 µM | [6] > 92 µM | [7] > 92 µM | [8] > 92 µM | [9] > 92 µM | [10] > 92 µM

CCN1CCN(C(=O)N[C@@H](C(=O)N[C@@H]2C(=O)N3[C@@H]2SC(C)(C)[C@@H]3C(=O)O)c2ccccc2)C(=O)C1=O
inactive: [3] | [4]

CCc1cccc2c3c([nH]c12)[C@@](CC)(CC(=O)O)OCC3
inactive: [1] | [2] | [3] | [4]

CC(C)C[C@H](NC(=O)[C@@H]1O[C@H]1C(=O)O)C(=O)NCCCCN=C(N)N
inactive: [1] | [2] | [3] | [4]
